# Test results reported in PubChem BioAssay (NCI).
# Compounds without any hit were thinned out: in the full panel of roughly 83,000, 20% have a hit.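 For each line, cells grew in 96-well plates with the test compound present at a single concentration for 48 hours.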 Values without a mark were called inactive. The source made the active and inactive calls. The calls were made as follows: active = growth percent below 10; inactive = the rest.
# Tests used:
# Test in all cases: NCI-60 one-dose screen, 48 h (100 = growth as untreated, 0 = no growth, -100 = all killed)
# Settings in all cases: 10 µM
# NCI-H23 lung = system: NCI-H23 lung
# NCI-H226 lung = system: NCI-H226 lung
# NCI-H322M lung = system: NCI-H322M lung
# HOP-62 NSCLC = system: HOP-62 NSCLC
# NCI-H460 lung = system: NCI-H460 lung
# HOP-92 NSCLC = system: HOP-92 NSCLC
# NCI-H522 lung = system: NCI-H522 lung
# A549/ATCC NSCLC = system: A549/ATCC NSCLC
# 786-0 renal = system: 786-0 renal
# COLO 205 colon = system: COLO 205 colon
# DU-145 prostate = system: DU-145 prostate
# K-562 leukemia = system: K-562 leukemia
# MALME-3M melanoma = system: MALME-3M melanoma
# MDA-MB-231 breast = system: MDA-MB-231 breast
# SF-268 CNS = system: SF-268 CNS
# SF-295 CNS = system: SF-295 CNS
# SF-539 CNS = system: SF-539 CNS
# UACC-257 melanoma = system: UACC-257 melanoma
# M14 melanoma = system: M14 melanoma
SMILES,growth (NCI-H23 lung),growth (NCI-H226 lung),growth (NCI-H322M lung),growth (HOP-62 NSCLC),growth (NCI-H460 lung),growth (HOP-92 NSCLC),growth (NCI-H522 lung),growth (A549/ATCC NSCLC),growth (786-0 renal),growth (COLO 205 colon),growth (DU-145 prostate),growth (K-562 leukemia),growth (MALME-3M melanoma),growth (MDA-MB-231 breast),growth (SF-268 CNS),growth (SF-295 CNS),growth (SF-539 CNS),growth (UACC-257 melanoma),growth (M14 melanoma)
CCOC(=O)C1=C(N)N(c2ccccc2)C2=C(C(=O)CC(C)(C)C2)C1c1ccccc1OC (centres undefined),98.3%,101%,94%,102%,115%,114%,95.3%,103%,97.7%,128%,99.6%,97.2%,91.3%,92.5%,114%,89.2%,92.6%,107%,111%
N#Cc1ccc(-c2nn(-c3ccc(C(=O)O)cc3)cc2CNc2cc(Cl)cc(Cl)c2)cc1,18.7%,47.2%,58%,41.8%,32.3%,46.8%,73.1%,53.7%,36%,109%,65.4%,43.7%,80.1%,80.2%,53.3%,38.4%,30.6%,60.2%,34.5%
CN1CCO/C1=C(/NC(=O)c1ccc(Cl)cc1)[P+](c1ccccc1)(c1ccccc1)c1ccccc1,84.5%,89.3%,96.6%,95%,94.1%,60.9%,58.4%,102%,103%,68.9%,95.2%,50.3%,69.2%,61.8%,97%,80.2%,94.5%,62.4%,88.5%
O=c1c2ccccc2nc(COc2ccccc2)n1/N=C/c1ccc(N2CCCC2)cc1,85%,105%,91.2%,108%,105%,75.5%,81.7%,92.2%,92.8%,142%,94.7%,73.4%,115%,89.2%,115%,94.2%,93.6%,108%,101%
CCOc1ccc(Nc2nc3ccccc3nc2Nc2ccc(OCC)cc2)cc1,55.2%,85.6%,71.3%,64.9%,17.2%,27.6%,55.9%,41.3%,32.1%,95.9%,45.1%,30.2%,83.7%,67.7%,40%,43.3%,80.8%,75%,37.6%
Cc1ccc(/C(CSc2nnc(-c3c[nH]c4ccccc34)n2-c2ccccc2)=N/O)cc1,53.3%,-41.1% (active),-42.4% (active),-56.6% (active),1.99% (active),-5.5% (active),23.8%,18.4%,2.17% (active),12.4%,-60.2% (active),1.59% (active),16.7%,-82.1% (active),-60.1% (active),-49.9% (active),10.1%,35.7%,-64.4% (active)
Cn1c(O)c(N=Nc2nc(-c3cc4ccccc4oc3=O)cs2)c2cc(Br)ccc21,51.2%,52%,84.4%,12.1%,92%,-14.7% (active),57.9%,97.8%,-12% (active),136%,101%,100%,49.8%,41.4%,47.2%,14.3%,-6.85% (active),100%,88.7%
CC(=O)Nc1ccc(-c2cn(-c3cccc(C(=O)Nc4cccc(OC(F)(F)F)c4)c3)nn2)cn1,87%,106%,114%,97.7%,47.4%,122%,88.5%,86.3%,115%,111%,84.4%,61.8%,26.4%,97.4%,86.3%,87.4%,84.3%,89.8%,80.4%
CC1(c2ccccc2)NC(=O)N(CC(=O)Nc2ccc(C(=O)/C=C/c3ccc(Br)cc3)cc2)C1=O (centres undefined),64.4%,43.4%,78.1%,61.9%,59.5%,25.1%,64.3%,38.9%,12.8%,64.1%,59.8%,14.5%,72.9%,54.3%,30.9%,37%,39.9%,48.4%,23.3%
COc1ccc(-c2cc(C(=O)N=Nc3c(O)[nH]c4ccc(F)cc34)c3ccccc3n2)cc1,44.4%,68.3%,76.4%,110%,44.2%,87.1%,70.8%,88.3%,63.5%,103%,74.7%,25.2%,25.3%,6.12% (active),47.9%,104%,39.5%,109%,74.4%
CN(C)c1ccc(/C=C/C(=O)c2ccc(NC(=O)CN3C(=O)NC(C)(c4ccccc4)C3=O)cc2)cc1 (centres undefined),66%,53.2%,88.8%,88.9%,73.7%,65.3%,78.3%,56.5%,29.8%,110%,75.3%,27.9%,80.3%,68.1%,57.9%,54.9%,55.2%,62.9%,51.5%
CC1CC(c2ccc(N(C)C)cc2)=NN1c1nc(O)c(C2=c3cc(Br)ccc3=NC2=O)s1 (centres undefined),1.13% (active),77.8%,112%,92.7%,63.8%,83.8%,70.2%,72.6%,94%,99.7%,93.7%,61.9%,99.4%,99.8%,91.7%,68.9%,92.3%,91.2%,84.8%
O=C(NO)c1ccc(CN2CCN(c3nc(-c4ccccc4)c4ccccc4n3)CC2)cc1,-5.08% (active),3.26% (active),23.6%,2.94% (active),6.1% (active),37%,-21.2% (active),1.35% (active),14%,6.97% (active),23.1%,11.4%,11.2%,35%,26.5%,-11.7% (active),-23.8% (active),43.3%,5.75% (active)
COc1ccc(-c2c(N)c(=O)n(C)c3ccccc23)cc1,67.7%,46.5%,77%,75.3%,88.1%,9.05% (active),61.1%,92.1%,73.5%,103%,83.2%,46.8%,70.6%,49.5%,66%,75.2%,80.6%,92.9%,70.6%
CCCn1c(O)c(N=Nc2nc(-c3cc4ccccc4oc3=O)cs2)c2cc(Br)ccc21,94.8%,93.9%,102%,94.8%,110%,86.3%,93.4%,110%,75.1%,139%,101%,110%,88%,89.2%,89.8%,85.3%,85%,107%,97.6%
CC(=O)C1=C(C)NC(SCC(=O)Nc2ccc(S(=O)(=O)Nc3cc(C)on3)cc2)=NC1c1ccccc1 (centres undefined),102%,117%,102%,105%,98.3%,132%,100%,99.1%,102%,122%,109%,104%,100%,110%,107%,106%,101%,103%,108%
